Screening data as filed in PubChem.
In the library only some 18% were active in any assay of this set; here they are far more common.
TGFb SMAD3 inh: blocks TGF-b signaling; 410,000 tested, 1.2% active; AID 588855; HepG2 CAGA-GFP TGF-b/SMAD3 reporter, GFP fluorescence, 18 h; TGF-beta stimulated, 500 pg/mL final; Potency, µM (series often up to 46.1 µM), without a hit: at the top dose activity, negative = inhibition, actives largely listed as inhibitors; also: potency is read from the fitted curve at half-maximal effect; % is scaled to controls: 0 for no effect and ±100 for the full control effect; nearly all actives have a fitted effect of over 65% in size
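HEPG2 CAGA-GFP cells (1000/well, DMEM with 1% FBS) were pre-incubated 2 h at 37 degrees C, given compound by pin tool, then stimulated with TGF-beta at 500 pg/mL final for 18 h before per-cell GFP fluorescence imaging.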
DT40 TDP1 CPT: DT40-hTDP1 cell growth loss with CPT; chicken DT40 Tdp1-/-;hTDP1 cells + 20 nM CPT, ATP luminescence, 48 h; Potency, µM (highest dose often 46.2 µM), inactives show at the top dose activity change, negative = growth inhibition, most hits filed as inhibitors; 420,000 tested, 12% active; AID 686979; also: potency is read from the fitted curve at half-maximal effect; % is scaled to controls: 0 for no effect and ±100 for the full control effect; nearly all actives have a fitted effect of over 55% in size
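Cell growth measured by CellTiter-Glo luminescence after a minimum 48 h, 37 C compound exposure with 20 nM CPT in Tdp1-knockout DT40 cells stably expressing hTDP1, seeded 400/well; qHTS titration format.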
DT40 TDP1 no CPT: qHTS for Inhibitors of human tyrosyl-DNA phosphodiesterase 1 (TDP1): qHTS in cells in absence of CPT; DT40 Tdp1-/- hTDP1 cells, no CPT, ATP luminescence, 48 h; Potency, µM (highest dose often 46.2 µM), for the others: at the top dose activity change, negative = growth inhibition, actives largely listed as inhibitors; 420,000 tested, 15% active; AID 686978, 2013; also: potency is read from the fitted curve at half-maximal effect; % is scaled to controls: 0 for no effect and ±100 for the full control effect; nearly all actives have a fitted effect of over 55% in size
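DT40 Tdp1-/-;hTDP1 cells, no CPT (DMSO vehicle only), 400 cells/well; compounds pin-transferred; ≥48 hr, 37 °C; CellTiter-Glo 30 min RT dark, luminescence read.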
HepG2 viability: counter-screen for TGF-b inhibitors: cytotoxicity in HepG2 cells; Potency, µM (doses to about 46.1 µM), for inactives: at the top dose activity change, negative = cytotoxicity, hits mostly cytotoxic; HepG2 CAGA-GFP viability, ATP luminescence, 18 h; AID 588856; 410,000 tested, 0.76% active; also: potency is read from the fitted curve at half-maximal effect
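CellTiter-Glo luminescence gave cytotoxicity after 18 hours at 37 degrees C. The cells were HepG2 CAGA-GFP in 1% FBS DMEM, stimulated with 500 pg/mL TGF-beta after compound addition. %Activity was normalised to no-cell wells (complete cell-killing) and DMSO (no toxicity), and curves were fitted and classified.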
IL1B secr inh: inhibitors of inflammasome signaling (IL-1 beta secretion); THP-1 LPS/ATP IL-1B secretion, AlphaLISA, 16 h; hits give low values; activity change, % at 57.5 µM; 360,000 tested, 4.7% active; in the data active = activity change below about -50%; inconclusive = mostly about -30% to -49%; also: % is scaled to controls: 0 for no effect and ±100 for the full control effect
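THP-1 cells pretreated 1 hr with compounds (up to 57.5 uM final), then stimulated with LPS (250 ng/mL final) plus ATP (1.25 mM final); secreted IL-1B measured by AlphaLISA after 16 hr, decreased signal indicating inhibition.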
TDP1 inh: blocks human tyrosyl-DNA phosphodiesterase 1 | Q9NUW8 | recombinant TDP1, AlphaScreen DNA substrate cleavage | Potency, µM (doses to about 130 µM), for inactives: top-dose activity change, negative = inhibition, usual class: inhibitors | 350,000 tested, 0.28% active; also: potency is read from the fitted curve at half-maximal effect; % is scaled to controls: 0 for no effect and ±100 for the full control effect; nearly all actives have a fitted effect of over 40% in size
Target sequence (Q9NUW8 whole entry, looked up): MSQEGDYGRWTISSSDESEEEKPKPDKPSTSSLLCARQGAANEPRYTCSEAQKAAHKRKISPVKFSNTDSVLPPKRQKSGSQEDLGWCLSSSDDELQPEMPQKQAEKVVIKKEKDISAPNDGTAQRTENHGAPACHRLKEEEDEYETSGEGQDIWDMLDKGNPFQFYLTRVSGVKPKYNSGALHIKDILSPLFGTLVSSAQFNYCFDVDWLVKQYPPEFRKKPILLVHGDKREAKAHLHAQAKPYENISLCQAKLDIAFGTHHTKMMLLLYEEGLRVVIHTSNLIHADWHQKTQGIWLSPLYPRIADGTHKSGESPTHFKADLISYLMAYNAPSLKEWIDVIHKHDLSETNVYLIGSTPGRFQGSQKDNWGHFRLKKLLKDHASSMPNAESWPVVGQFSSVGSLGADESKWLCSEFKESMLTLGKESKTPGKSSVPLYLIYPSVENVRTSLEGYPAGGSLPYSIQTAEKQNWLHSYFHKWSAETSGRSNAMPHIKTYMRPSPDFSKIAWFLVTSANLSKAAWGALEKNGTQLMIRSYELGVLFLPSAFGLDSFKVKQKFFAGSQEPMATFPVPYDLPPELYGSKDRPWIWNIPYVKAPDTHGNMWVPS
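Compounds were preincubated with Tdp1 (1 nM final) for 15 min at room temperature before substrate (15 nM final) started a 5 min reaction; beads (10 ug/ml final) were then added for 10 min before AlphaScreen detection.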
* = called active by the depositor; [ ] = dose if it differs, or a comment. Unless noted, calls follow the shape of the dose curve; as a rule, active = well fitted curve in the direction sought with a large enough effect; inconclusive = small, poorly fitted or top-dose-only effect, or another doubt; inactive = no such curve, though single readings can be large; an effect the other way counts as inactive or inconclusive.

Cc1c(C(=O)NCc2ccc(F)cc2)sc(=O)n1Cc1ccccc1 was read as TGFb SMAD3 inh -3%, DT40 TDP1 CPT inconclusive, DT40 TDP1 no CPT inconclusive, HepG2 viability 3% and IL1B secr inh -16.
Screening COc1ccc(CNC(=S)Nc2cccc(F)c2)cc1 returned TGFb SMAD3 inh -24%, DT40 TDP1 CPT 9%, DT40 TDP1 no CPT 5%, HepG2 viability -1% and IL1B secr inh -4.
For CC(=O)Nc1ccc(NC(=O)C2Cc3c(-c4cccc(C(C)=O)c4)ccnc3O2)cc1 (centres undefined) the results were TGFb SMAD3 inh 27%, DT40 TDP1 CPT 2%, DT40 TDP1 no CPT -19%, HepG2 viability 0% and IL1B secr inh 30.
Screening OCCN1CCN(c2ncnc3c2ncn3[C@H]2CN(Cc3ccccc3)C[C@@H](CO)O2)CC1 returned TGFb SMAD3 inh 5%, DT40 TDP1 CPT inconclusive, DT40 TDP1 no CPT inconclusive, HepG2 viability 2% and IL1B secr inh -18.
Screening Cc1cc(C)nc(Nc2nc(C(N)CCc3ccccc3)cs2)n1 (centres undefined) returned TGFb SMAD3 inh inconclusive, DT40 TDP1 CPT inconclusive, DT40 TDP1 no CPT 21µM*, HepG2 viability -104% and IL1B secr inh -21.
Screening COc1ccc(N(CC(=O)Nc2cccc(OC)c2)S(=O)(=O)c2c(C)nn(C)c2C)cc1 returned TGFb SMAD3 inh -14%, DT40 TDP1 CPT -25%, DT40 TDP1 no CPT -28%, HepG2 viability -4%, IL1B secr inh -13 and TDP1 inh 6%.
`CCc1ccc(OCC(=O)Nc2ccc(-c3nc4ncccc4o3)cc2)cc1` gave TGFb SMAD3 inh -4%, DT40 TDP1 CPT -16%, DT40 TDP1 no CPT -10%, HepG2 viability -12% and TDP1 inh 1%[2.28 µM].
Screening CN(C(=O)CSc1ncnc2ccccc12)C1CCCCC1 returned TGFb SMAD3 inh 16%, DT40 TDP1 CPT -5%, DT40 TDP1 no CPT -15%, HepG2 viability 0%, IL1B secr inh -89* and TDP1 inh 2%.
Screening O=C1C(N2CCOCC2)=Cc2cccc3cccc1c23 returned TGFb SMAD3 inh 41%, DT40 TDP1 CPT inconclusive, DT40 TDP1 no CPT inconclusive, HepG2 viability -2% and IL1B secr inh -12.
Screening O=C(CN1CCN(C/C=C/c2ccccc2)CC1)NCc1ccc(Cl)cc1 returned TGFb SMAD3 inh -2%, DT40 TDP1 CPT 5.8µM*, DT40 TDP1 no CPT 4.6µM*, HepG2 viability -27%, IL1B secr inh -5 and TDP1 inh 2%.
For Cc1cc(C)nc(Nc2nc(C(N)c3ccccc3)cs2)n1 (centres undefined) the results were TGFb SMAD3 inh 6%, DT40 TDP1 CPT inconclusive, DT40 TDP1 no CPT inconclusive, HepG2 viability -26% and IL1B secr inh inconclusive.
Screening CCOc1ccc(NC(=O)CSc2ncc(S(=O)(=O)c3ccc(F)c(C)c3)c(=O)[nH]2)cc1 returned TGFb SMAD3 inh 0%, HepG2 viability -10% and TDP1 inh 2%.
For CCOC(=O)N1CCN(Cc2ccc3c(c2)CN(C(=O)c2cc(-c4ccccc4)no2)CCO3)CC1 the results were DT40 TDP1 CPT inconclusive and DT40 TDP1 no CPT 23µM*.
`COc1cccc(-c2ccc3c(N)c(C(=O)c4ccc(Cl)cc4)sc3n2)c1` gave TGFb SMAD3 inh -11%, DT40 TDP1 CPT 8.2µM*, DT40 TDP1 no CPT 7.3µM* and HepG2 viability -40%.
Screening O=C(CSc1nc(-c2ccccc2)c(-c2ccccc2)o1)N1CCOCC1 returned TGFb SMAD3 inh -19%, DT40 TDP1 CPT 29µM*, DT40 TDP1 no CPT 16µM*, HepG2 viability -12%, IL1B secr inh -7 and TDP1 inh 6%.
Screening COc1cccc(/C=C/c2onc(C)c2S(=O)(=O)N2CCC(C(=O)N3CCC(C)CC3)CC2)c1 returned TGFb SMAD3 inh inconclusive, DT40 TDP1 CPT inconclusive, DT40 TDP1 no CPT 16µM*, HepG2 viability 3% and TDP1 inh -2%.
Screening COc1cccc(CNC(=O)C(=O)NCC(c2ccco2)S(=O)(=O)c2cccs2)c1 (centres undefined) returned TGFb SMAD3 inh 13%, DT40 TDP1 CPT inconclusive, DT40 TDP1 no CPT inconclusive, HepG2 viability -2% and TDP1 inh 5%.
Screening COc1ccc(-c2cc(=O)oc3cc(OC(C)C(=O)NC4CC4)ccc23)cc1 (centres undefined) returned TGFb SMAD3 inh -18%, DT40 TDP1 CPT 8%, DT40 TDP1 no CPT inconclusive, HepG2 viability 6% and IL1B secr inh -2.
Screening COc1cccc(-c2nn(-c3ccc(C)cc3)cc2C(=O)N(C)CC(=O)Nc2cccc(F)c2)c1 returned TGFb SMAD3 inh inconclusive, DT40 TDP1 CPT 18µM*, DT40 TDP1 no CPT inconclusive, HepG2 viability -34%, IL1B secr inh 0 and TDP1 inh 1%.
Screening COc1ccc(CCNC(=O)c2ccc(CS(=O)(=O)Cc3cccc(C)c3)o2)cc1OC returned TGFb SMAD3 inh -9%, DT40 TDP1 CPT 21µM*, DT40 TDP1 no CPT 12µM*, HepG2 viability -11%, IL1B secr inh -10 and TDP1 inh 3%.
Screening CCOc1ccc(NC(=O)C2CCN(S(=O)(=O)c3ccc4c(c3)NC(=O)C(C)S4)CC2)cc1 (centres undefined) returned TGFb SMAD3 inh -10%, DT40 TDP1 CPT inconclusive, DT40 TDP1 no CPT inconclusive, HepG2 viability -28%, IL1B secr inh 22 and TDP1 inh 0%.
For CC(Oc1ccc(F)cc1)C(=O)Nc1cc(S(=O)(=O)N2CCCCC2)ccc1N1CCOCC1 (centres undefined) the results were TGFb SMAD3 inh 10%, DT40 TDP1 CPT -8%, DT40 TDP1 no CPT 16µM*, HepG2 viability -5%, IL1B secr inh 3 and TDP1 inh -13%.
CC(NC(=O)NC(=O)c1cccc(Cl)c1)c1ccccc1 (centres undefined) was read as TGFb SMAD3 inh -14%, DT40 TDP1 CPT 13µM*, DT40 TDP1 no CPT inconclusive, HepG2 viability -12%, IL1B secr inh 14 and TDP1 inh 4%.
Screening Cc1ccc(Cn2c(SCC(C)C)nc3c2c(=O)n(C)c(=O)n3C)cc1 returned TGFb SMAD3 inh inconclusive, DT40 TDP1 CPT 26µM*, DT40 TDP1 no CPT 26µM*, HepG2 viability -5%, IL1B secr inh -28 and TDP1 inh 1%.
For COc1cc(C(=O)NCCSc2ccccc2)cc(OC)c1OC the results were TGFb SMAD3 inh 24%, DT40 TDP1 CPT -3%, DT40 TDP1 no CPT inconclusive, HepG2 viability -5%, IL1B secr inh 15 and TDP1 inh 1%.
